Structures are written as SMILES. Calls of active or inactive are those of the source. The calls were made as follows: active = hit-call score of the fitted dose curve at least 0.9, where 1 is the maximum; inactive = score below 0.9.

A short description of the first assay: ATG_TAL_CIS: Attagene CIS-FACTORIAL HepG2 Assay for human TAL Basal Promoter (AID 2282966).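 Also: background control endpoint measuring basal TAL promoter reporter mRNA not a specific factor.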 The note with it: HepG2 Attagene cis-factorial TAL promoter reporter; actives raise or lower the signal. The gist of the method: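 Readout: reporter mRNA, fluorescence by CE. System: HepG2, transient multi-reporter transfection, endogenous TF activity. Exposure: 24 h. Analysis: bidirectional, DMSO-normalized; background control.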
On to `Nc1ccc(S(N)(=O)=O)cc1`, for which the compound was classed as inactive.

Turning to `CNCCO`, the call was inactive.

With `OCc1cccnc1`, the call was inactive.

With `Cc1cc(C2(c3cc(C)c(O)cc3C)OS(=O)(=O)c3ccccc32)c(C)cc1O`, the outcome was inactive.

With `Cc1cccc(Nc2ccccc2C(=O)O)c1C`, the compound was called inactive.

Take `CC(=O)Nc1ccc(CC(=O)O)cc1`: the outcome was inactive.

Take `CC(C)[C@H]1CC[C@@H](C)CC1=O`: the result was inactive.

On to `CC1CCC2CC1C2(C)C` (configuration not stated), for which the result was inactive.

As for `C=CC(=O)OCCOCCOCC`, the compound was called inactive.

Regarding `COCCCOc1ccnc(CS(=O)c2nc3ccccc3[nH]2)c1C` (configuration not stated), the outcome was inactive.

What is called AC50 is the concentration at which the activity in the assay is half-maximal. As to `CC1CC(OC(=O)c2ccccc2O)CC(C)(C)C1` (configuration not stated), the AC50 is 181 µM (active).

Take `O=C(O)c1cn(-c2ccc(F)cc2)c2cc(N3CCNCC3)c(F)cc2c1=O`: the result was inactive.

Another assay in a line: ATG_TGFb_CIS: Attagene CIS-FACTORIAL HepG2 Assay for human Transforming Growth Factor (TGF) (AID 2282967). Conditions: HepG2 Attagene CIS TGFb reporter, mRNA transcription; actives raise or lower the signal. The method, boiled down: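 Cells were dosed for 24 hours, after which total RNA was reverse-transcribed and reporter sequences amplified, labeled and sized by capillary electrophoresis. Activity was fitted in both directions against DMSO.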
Turning to `CCCCCCC#CC(=O)OC`, the call was inactive.

Take `COc1ccnc(CS(=O)c2nc3cc(OC(F)F)ccc3[nH]2)c1OC` (configuration not stated): the outcome was inactive.

In the case of `Clc1nc(C(Cl)(Cl)Cl)c(Cl)c(Cl)c1Cl`, the AC50 was 62.2 µM (active).

With `C=C(C)C1CCC(C)CC1O` (configuration not stated), the compound was classed as inactive.

Take `CSc1nc(NC2CC2)nc(NC(C)(C)C)n1`: the outcome was inactive.

Take `CCO[Si](CCCS)(OCC)OCC`: the outcome was inactive.

`CCCCC[Si](OCC)(OCC)OCC`: the compound was called inactive.

`CC(=O)O[C@H](CC(=O)[O-])C[N+](C)(C)C`: the compound was called inactive.

Turning to `CCCCCCCCCCCCSC`, the compound was classed as inactive.

As for `O=C[C@@H](O)[C@H](O)[C@H](O)CO`, the compound was classed as inactive.

Turning to `OC1OC[C@@H](O)[C@H](O)[C@H]1O` (some centres not stated), the call was inactive.

`CCCCCCCCCCN`: the compound was classed as inactive.

In the case of `Cc1ccc(S)cc1`, the result was inactive.

In the case of `CC(CN1c2ccccc2Sc2ccccc21)N(C)C` (configuration not stated), the compound was called inactive.

Take `Clc1ccc2c(c1)C(N1CCNCC1)=Nc1ccccc1O2`: the compound was called inactive.

For the origin of these results see PubChem BioAssay (EPA / NIEHS).
